“And” between values parts separate entries of the source, which are not always exact repeats. Equal values may be shown once. Some structures have more than one record in an assay (separate samples or runs), and their calls can disagree. The source made the active and inactive calls. How the source made its calls: active means hit-call score of the fitted dose curve at least 0.9, where 1 is the maximum; inactive means score below 0.9.
Test system: not listed separately
Assay: ATG_DR4_LXR_CIS: Attagene CIS-FACTORIAL HepG2 Assay for human Liver X Receptor (LXR), DR4 submotif (AID 2282929)
Settings: HepG2 Attagene DR4 cis-reporter, mRNA transcription; actives raise or lower the signal
In short: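 Endogenous factor activity at a DR4 cis-element is read as reporter mRNA in transiently transfected HepG2 cells. Exposure lasts 24 h; transcripts are amplified, fluorescently labelled and sized by capillary electrophoresis, with DMSO as baseline.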
For NS(=O)(=O)C(F)(F)C(F)(F)C(F)(F)C(F)(F)C(F)(F)C(F)(F)C(F)(F)C(F)(F)F, the AC50 was 33.4 µM (active) and 105 µM (active) and the outcome was “inactive”. For Oc1ccc(C(c2ccc(O)cc2)(C(F)(F)F)C(F)(F)F)cc1, the AC50 was 11.1 µM (active) and 12.8 µM (active) and 8.79 µM (active) and the outcome was “inactive”. For ClC(Cl)=C(c1ccc(Cl)cc1)c1ccc(Cl)cc1, the AC50 was 44.6 µM (active) [middle of 4 runs]. For C[C@]12CCC(=O)C=C1CC[C@@H]1[C@@H]2CC[C@@]2(C)[C@H]1CC[C@]2(C)O, the AC50 was 163 µM (active) and the outcome was “inactive”. In the case of CCCN(CCC)N=O, the outcome is reported as “inactive”. With CC(C)(c1ccccc1)c1ccc(O)cc1 the AC50 was 40.4 µM (active) [middle of 4 runs]. For Cc1cc2c3c(c1)C(c1ccccc1)=N[C@@H](NC(=O)c1ccncc1)C(=O)N3CC2, the AC50 was 161 µM (active). In the case of CC(C)(O)C(=O)Nc1ccc([N+](=O)[O-])c(C(F)(F)F)c1, the outcome is reported as “inactive”. For CCCCCCOC(=O)c1ccccc1C(=O)OCCCCCC, the outcome was “inactive”. For N#Cc1ccc(N(CC(N)=O)CC(F)(F)F)cc1C(F)(F)F, the outcome was “inactive”. For Clc1ccc(Cl)cc1, the outcome was “inactive”. With c1cc2ccc3cccc4ccc(c1)c2c34 the outcome was “inactive”.

Target: Aryl hydrocarbon receptor (Homo sapiens) (UniProt P35869)
Sequence (P35869 whole entry, looked up): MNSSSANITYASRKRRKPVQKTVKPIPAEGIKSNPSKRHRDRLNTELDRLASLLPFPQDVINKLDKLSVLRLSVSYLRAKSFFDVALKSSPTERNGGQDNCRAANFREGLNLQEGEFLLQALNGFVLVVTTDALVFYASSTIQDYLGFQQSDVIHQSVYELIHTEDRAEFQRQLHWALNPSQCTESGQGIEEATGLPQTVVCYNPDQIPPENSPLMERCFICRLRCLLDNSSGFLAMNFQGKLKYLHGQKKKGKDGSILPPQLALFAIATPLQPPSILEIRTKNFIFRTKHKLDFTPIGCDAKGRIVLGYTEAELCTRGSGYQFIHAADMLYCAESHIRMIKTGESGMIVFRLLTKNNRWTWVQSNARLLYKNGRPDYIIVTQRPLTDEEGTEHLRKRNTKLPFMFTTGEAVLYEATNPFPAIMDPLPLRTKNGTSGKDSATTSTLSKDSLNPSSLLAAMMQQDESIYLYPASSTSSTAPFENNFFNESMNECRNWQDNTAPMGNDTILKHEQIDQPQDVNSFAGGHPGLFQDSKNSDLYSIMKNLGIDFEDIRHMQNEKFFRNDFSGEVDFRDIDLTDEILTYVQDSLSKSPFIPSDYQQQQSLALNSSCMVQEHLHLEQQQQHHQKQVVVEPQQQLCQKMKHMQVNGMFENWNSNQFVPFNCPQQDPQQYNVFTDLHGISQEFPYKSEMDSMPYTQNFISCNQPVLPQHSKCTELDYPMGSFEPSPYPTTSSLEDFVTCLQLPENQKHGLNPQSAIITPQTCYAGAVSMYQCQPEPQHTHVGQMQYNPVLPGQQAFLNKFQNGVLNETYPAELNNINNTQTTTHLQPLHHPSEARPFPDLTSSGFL
Assay: ATG_Ahr_CIS: Attagene CIS-FACTORIAL HepG2 Assay for human Aryl Hydrocarbon Receptor (Ahr) (AID 2282930)
Settings: HepG2 AhR cis-factorial reporter transcription; actives raise or lower the signal
In short: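 HepG2 cells transiently transfected with cis-element-driven multiplexed reporter units; endogenous AhR activity read as reporter mRNA 24 h after dosing, via RT-PCR, 6-FAM labelling, HpaI digestion and capillary electrophoresis. Bidirectional fit relative to DMSO.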
In the case of C[C@]12CCC(=O)C=C1CC[C@@H]1[C@@H]2CC[C@]2(C)C(=O)CC[C@@H]12, the AC50 is reported as 49.8 µM (active) and the outcome is reported as “inactive”. In the case of O=S(=O)(O)C(F)(F)C(F)(F)C(F)(F)C(F)(F)C(F)(F)C(F)(F)F, the outcome is reported as “inactive”. With CCOP(=S)(OCC)SCSC(C)(C)C the AC50 was 78.2 µM (active) and the outcome was “inactive”. With O=C(NC(=O)c1cc(F)c(F)cc1Cl)Nc1cc(F)ccc1N1CCC(C(=O)O)CC1 the outcome was “inactive”. With CC(c1ccc(O)cc1)(c1ccc(O)cc1)c1ccc(O)cc1 the outcome was “inactive”. In the case of ClC1=C(Cl)[C@]2(Cl)[C@@H]3[C@@H](Cl)[C@H]4O[C@H]4[C@@H]3C1(Cl)C2(Cl)Cl, the outcome is reported as “inactive”. With Cc1ccccc1[N+](=O)[O-] the outcome was “inactive”. With ClC1=C(Cl)[C@]2(Cl)[C@@H]3[C@H]4C[C@H]([C@@H]5O[C@H]45)[C@@H]3[C@@]1(Cl)C2(Cl)Cl the outcome was “inactive”. For Oc1c(Cl)c(Cl)c(Cl)c(Cl)c1Cl, the AC50 was 14 µM (active) and 6.01 µM (active) and 874 nM (active). For CCCCCCCCCc1ccc(O)cc1, the outcome was “inactive”. With O=S(=O)(O)C(F)(F)C(F)(F)C(F)(F)C(F)(F)F the AC50 was 110 µM (active) and the outcome was “inactive”. With CC#Cc1cc(C)nc(Nc2ccccc2)n1 the AC50 was 23 µM (active). In the case of O=C(O)C(F)(F)C(F)(F)C(F)(F)C(F)(F)C(F)(F)C(F)(F)C(F)(F)C(F)(F)F, the outcome is reported as “inactive”. With O=C(O)C(F)(F)C(F)(F)C(F)(F)C(F)(F)C(F)(F)C(F)(F)C(F)(F)C(F)(F)C(F)(F)F the AC50 was 69.7 µM (active) and the outcome was “inactive”. In the case of CCCCCCCCCC[N+](C)(C)CCCCCCCCCC, the outcome is reported as “inactive”. With CCC(=O)O[C@H]1CC[C@H]2[C@@H]3CCC4=CC(=O)CC[C@]4(C)[C@H]3CC[C@]12C the AC50 was 38.6 µM (active) and the outcome was “inactive”. In the case of COc1ccc(O)c(C(C)(C)C)c1, the outcome is reported as “inactive”. With CC1=C2C[C@H]3[C@@H](CC=C4C[C@@H](O)CC[C@@]43C)[C@@H]2CC[C@]12O[C@@H]1C[C@H](C)CN[C@H]1[C@H]2C the outcome was “inactive”. In the case of O=C(N[C@H]1CN2CCC1CC2)c1cc2ccoc2cn1, the outcome is reported as “inactive”. For NS(=O)(=O)C(F)(F)C(F)(F)C(F)(F)C(F)(F)C(F)(F)C(F)(F)C(F)(F)C(F)(F)F, the outcome was “inactive”. With Oc1ccc(C(c2ccc(O)cc2)(C(F)(F)F)C(F)(F)F)cc1 the AC50 was 11.1 µM (active) and 5.94 µM (active) and 13.3 µM (active) and the outcome was “inactive”. In the case of ClC(Cl)=C(c1ccc(Cl)cc1)c1ccc(Cl)cc1, the AC50 is reported as 19.8 µM (active) and 122 µM (active) and the outcome is reported as “inactive”. For C[C@]12CCC(=O)C=C1CC[C@@H]1[C@@H]2CC[C@@]2(C)[C@H]1CC[C@]2(C)O, the outcome was “inactive”. With CCCN(CCC)N=O the outcome was “inactive”. With CC(C)(c1ccccc1)c1ccc(O)cc1 the outcome was “inactive”. In the case of Cc1cc2c3c(c1)C(c1ccccc1)=N[C@@H](NC(=O)c1ccncc1)C(=O)N3CC2, the outcome is reported as “inactive”. For CC(C)(O)C(=O)Nc1ccc([N+](=O)[O-])c(C(F)(F)F)c1, the outcome was “inactive”. With CCCCCCOC(=O)c1ccccc1C(=O)OCCCCCC the outcome was “inactive”. With N#Cc1ccc(N(CC(N)=O)CC(F)(F)F)cc1C(F)(F)F the outcome was “inactive”. For Clc1ccc(Cl)cc1, the outcome was “inactive”. For Clc1ccc(C(c2ccccc2Cl)C(Cl)(Cl)Cl)cc1 (centres undefined), the outcome was “inactive”. In the case of c1cc2ccc3cccc4ccc(c1)c2c34, the AC50 is reported as 68.7 µM (active).

Source: PubChem BioAssay (EPA / NIEHS)
